The list is not random: actives were taken first. Their share in the collection is about 7.5%.
ELG1 genotox: inducers of genotoxicity in HEK293T ELG1-luciferase cells; HEK293T ELG1-luciferase reporter, luminescence, 16 h; Potency, µM (doses to about 46 µM), most hits filed as activators; 330,000 tested, 1.3% active; also: nearly all actives have a fitted effect of over 60% in size
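Cells (2,000/well) expressing the ELG1-luciferase fusion are dosed by pin tool and kept 16 hr at 37 °C, 5% CO2. Signal comes from ONE-Glo luciferase reagent after 30 min at room temperature.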
Rab9 prom act: Rab9 promoter activation; 320,000 tested, 2.8% active; Huh7 Rab9 promoter-luciferase reporter, luminescence, 24 h; Potency, µM (series often up to 9.22 µM), usual class: activators; also: nearly all actives have a fitted effect of over 60% in size
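Steps: seed 1500 Huh7 Rab9-luc cells per well, rest 2 h at 37 °C; add compound in DMSO; incubate 24 h; add luciferase reagent, 10 min ambient; read luminescence.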
NPC1 promoter act: NPC1 promoter activation | Potency, µM (doses to about 9.22 µM), hits mostly activators | AID 485313 | 320,000 tested, 2.4% active | Huh7 NPC1 promoter luciferase reporter, 24 h; also: nearly all actives have a fitted effect of over 60% in size
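Luminescence read-out of NPC1 promoter-driven luciferase in stably transfected Huh7 cells; compounds delivered in DMSO and left 24 h at 37C, 5% CO2, qHTS titration format.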
FLuc counter: inhibits or activates purified firefly luciferase, miR-21 counter-screen. purified FLuc, Km substrates, luminescence inhibition. Potency, µM (doses to about 57.5 µM), most hits filed as inhibitors. 360,000 tested, 6.9% active; also: nearly all actives have a fitted effect of over 55% in size
Target sequence (P08659 whole entry, looked up): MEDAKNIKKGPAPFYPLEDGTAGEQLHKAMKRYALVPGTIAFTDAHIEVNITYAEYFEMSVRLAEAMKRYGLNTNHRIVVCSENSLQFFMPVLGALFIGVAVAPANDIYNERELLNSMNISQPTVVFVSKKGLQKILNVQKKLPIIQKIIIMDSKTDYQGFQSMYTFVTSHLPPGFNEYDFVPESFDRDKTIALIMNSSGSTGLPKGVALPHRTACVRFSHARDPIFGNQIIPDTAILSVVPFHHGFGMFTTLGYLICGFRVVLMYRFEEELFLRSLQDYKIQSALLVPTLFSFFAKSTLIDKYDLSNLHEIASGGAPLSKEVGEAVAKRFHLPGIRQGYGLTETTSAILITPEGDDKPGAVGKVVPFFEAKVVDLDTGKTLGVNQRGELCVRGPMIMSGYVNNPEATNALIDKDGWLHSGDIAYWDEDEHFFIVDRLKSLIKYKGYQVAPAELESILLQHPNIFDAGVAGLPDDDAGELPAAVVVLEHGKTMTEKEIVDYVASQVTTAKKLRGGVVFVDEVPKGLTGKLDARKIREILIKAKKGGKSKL
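Biochemical qHTS of compounds, final roughly 60 µM downward over six points, against 10 nM purified firefly luciferase using Km concentrations of substrates (10 uM D-luciferin, 10 uM ATP) in Tris acetate pH 7.5 buffer; luminescence output.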
KinaseGlo FLuc: counter-screen: inhibitors of Kinase-Glo firefly luciferase | Q27757 | Kinase-Glo luciferase, ATP luminescence, 8 min | Potency, µM (titrated, usually from 38.3 µM), actives largely listed as inhibitors | 200,000 tested, 0.28% active | AID 1379; also: nearly all actives have a fitted effect of over 60% in size
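Compound is pinned into ATP-containing buffer (10 uM ATP, imidazole pH 7.2, 7 mM MgCl2). Kinase-Glo luciferase reagent is then added. Light output is recorded following an 8-min room-temperature incubation.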
SMN2 splice enh: SMN2 splice variant enhancement. HEK293 SMN2-luciferase splicing reporter, luminescence, 30-36 h. Potency, µM (highest dose often 46.1 µM), usual class: activators. 210,000 tested, 2.8% active; also: nearly all actives have a fitted effect of over 55% in size
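HEK293 cells carry an SMN2 minigene-luciferase reporter in which exon 7 inclusion puts luciferase in frame. Cells were seeded at 2000 cells/well, attached for 10-12 hours, then exposed to compounds for 30-36 hours at 37C before ONE-Glo luminescence.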
A number is an active result; [ ] = another dose, or the depositor's remark. Calls follow the shape of the dose curve; as a rule, active = well fitted curve in the direction sought with a large enough effect; inconclusive = small, poorly fitted or top-dose-only effect, or another doubt; inactive = no such curve, though single readings can be large; an effect the other way counts as inactive or inconclusive.

Screening CNc1ccc(/C=C(\C#N)c2ccccn2)cc1[N+](=O)[O-] returned ELG1 genotox 10µM, Rab9 prom act 1.3µM, NPC1 promoter act 2.8µM, FLuc counter inactive, KinaseGlo FLuc inactive and SMN2 splice enh 10µM.
`Cc1cc(C)n2nc(C(=O)OCC(=O)c3cc(C)n(CC4CCCO4)c3C)nc2n1` (stereo unspecified) gave ELG1 genotox inactive, Rab9 prom act inactive, NPC1 promoter act inactive, FLuc counter inactive, KinaseGlo FLuc inactive and SMN2 splice enh inactive.
CC(C)c1ccccc1NC(=O)CSc1n[nH]c(=O)n1C1CC1 was read as ELG1 genotox inactive, Rab9 prom act inactive, NPC1 promoter act inactive and FLuc counter inactive.
`CCN(CC)S(=O)(=O)c1cc(C(=O)Nc2cc(C)on2)c(Cl)cc1Cl` gave ELG1 genotox inactive, Rab9 prom act inactive, NPC1 promoter act inactive and FLuc counter inactive.
Screening CCOC(=O)c1[nH]c(C)c(C(=O)/C=C/c2ccc(C(=O)O)cc2)c1C returned ELG1 genotox inactive, Rab9 prom act inactive, NPC1 promoter act inactive and FLuc counter 13.5µM.
Cc1ccc(NC(=O)CSc2ccc3c(c2)OCCO3)nc1 was read as ELG1 genotox inactive, Rab9 prom act inactive, NPC1 promoter act inactive and FLuc counter inactive.
Screening CCOc1ccc(S(=O)(=O)N(C)CC(=O)N2CCN(CC)CC2)cc1 returned ELG1 genotox inactive, Rab9 prom act inactive, NPC1 promoter act inactive and FLuc counter inactive.
Cc1cc(C(=O)NNc2c(Cl)cccc2Cl)no1 was read as ELG1 genotox inactive, Rab9 prom act inactive, NPC1 promoter act inactive and FLuc counter inactive.
O=C(NC(=S)Nn1cnnc1)c1cccc(Br)c1 was read as ELG1 genotox inactive, Rab9 prom act inactive, NPC1 promoter act inactive, FLuc counter inactive, KinaseGlo FLuc inactive and SMN2 splice enh inactive.
COc1ccc(CCNC(=O)c2sc3cc(C)ccc3c2Cl)cc1 was read as ELG1 genotox inactive, Rab9 prom act inactive, NPC1 promoter act inactive, FLuc counter inactive, KinaseGlo FLuc inactive and SMN2 splice enh inactive.
COc1ccc(OCc2nnc(SCC(=O)Nc3cccc(C(C)=O)c3)o2)cc1 was read as ELG1 genotox inactive, Rab9 prom act inactive, NPC1 promoter act inactive and FLuc counter 19µM.
For O=C(Cn1cc(SCc2cccc(Cl)c2)c2ccccc21)N1CCOCC1 the results were ELG1 genotox inactive, Rab9 prom act inconclusive, NPC1 promoter act inactive, FLuc counter 19µM and KinaseGlo FLuc inactive.
`Cc1cc(C(=O)OCC(=O)Nc2ccccc2Br)c(C)o1` gave ELG1 genotox inactive.
COc1ccc(C2=C/C(=C\c3cccc(OC(C)=O)c3)C(=O)O2)cc1 was read as ELG1 genotox inactive, Rab9 prom act inactive, NPC1 promoter act inactive, FLuc counter 24µM, KinaseGlo FLuc inactive and SMN2 splice enh inconclusive.
`Cc1ccc(-c2csc(N3C(=N)SCC3=O)n2)cc1` gave ELG1 genotox 10.3µM, Rab9 prom act 2.82µM, NPC1 promoter act inconclusive and FLuc counter 2.39µM.
Screening Cc1cc(C(=O)CSc2nc3ccccc3c(=O)[nH]2)c(C)n1CC1CCCO1 (stereo unspecified) returned ELG1 genotox inactive, Rab9 prom act inconclusive, NPC1 promoter act inactive, FLuc counter 13µM, KinaseGlo FLuc inactive and SMN2 splice enh inactive.
`COCn1c(COc2ccc3ccccc3c2)nc2ccccc21` gave ELG1 genotox inconclusive, Rab9 prom act 2.5µM, NPC1 promoter act 2.8µM, FLuc counter 2.4µM, KinaseGlo FLuc inactive and SMN2 splice enh 11µM.
For O=C(/C=C/c1ccc(Cl)cc1)NC1CC2CCC1C2 (stereo unspecified) the results were ELG1 genotox inconclusive, Rab9 prom act inactive, NPC1 promoter act inactive, FLuc counter 23.9µM, KinaseGlo FLuc inactive and SMN2 splice enh inactive.
Screening O=C(COC(=O)c1cc(Cl)nc2ccccc12)c1ccc(Cl)cc1 returned ELG1 genotox inactive, Rab9 prom act inactive, NPC1 promoter act inactive, FLuc counter inconclusive, KinaseGlo FLuc inactive and SMN2 splice enh inactive.
NC(=O)c1cccnc1Nc1cccc([N+](=O)[O-])c1 was read as ELG1 genotox inconclusive, Rab9 prom act 1.8µM, NPC1 promoter act 4µM, FLuc counter 15µM and KinaseGlo FLuc inactive.
Screening O=C(Nc1nc2ccccc2s1)C1c2ccccc2Oc2ccccc21 returned ELG1 genotox inactive, Rab9 prom act inactive, NPC1 promoter act inactive, FLuc counter inactive, KinaseGlo FLuc inactive and SMN2 splice enh inactive.
`COc1ccc(/C=C/C=N/NC(=O)COc2ccc(OC)cc2)cc1` gave ELG1 genotox inactive, Rab9 prom act inactive, NPC1 promoter act inactive, FLuc counter 4.8µM, KinaseGlo FLuc inactive and SMN2 splice enh inactive.
For CCc1nnc(NC(=O)c2cc(Cl)ccn2)s1 the results were ELG1 genotox 16.4µM, Rab9 prom act 2.51µM, NPC1 promoter act 2.24µM and FLuc counter 15.1µM.
For Cc1noc(C)c1C(=O)OCC(=O)c1cc(C)n(Cc2ccccc2Cl)c1C the results were ELG1 genotox 16.4µM, Rab9 prom act inconclusive, NPC1 promoter act inconclusive, FLuc counter 10.7µM, KinaseGlo FLuc inactive and SMN2 splice enh inactive.
`COc1cccc(-c2cn3ncsc3n2)c1` gave FLuc counter 15µM and SMN2 splice enh inactive.
Screening O=C(Cn1nc(-c2ccc(Cl)cc2)ccc1=O)NCc1ccccc1Cl returned FLuc counter inactive.
O=c1oc2ccccc2cc1-c1nc(-c2cccs2)cs1 was read as ELG1 genotox inconclusive, Rab9 prom act inactive, NPC1 promoter act inactive, FLuc counter inconclusive, KinaseGlo FLuc inactive and SMN2 splice enh inactive.
`Cc1ccc(-n2nc(C)c3c2OC(N)=C(C#N)C3c2ccoc2)cc1` (stereo unspecified) gave ELG1 genotox inactive, Rab9 prom act inactive, NPC1 promoter act inactive, FLuc counter 10.7µM, KinaseGlo FLuc inactive and SMN2 splice enh inactive.
Screening c1coc(CSc2ncnc3c2oc2ccccc23)c1 returned ELG1 genotox inconclusive, Rab9 prom act inactive, NPC1 promoter act inactive and FLuc counter 19µM.
Cc1cc(S(=O)(=O)N2CCOCC2)ccc1OCC(=O)NCCN1CCOCC1 was read as ELG1 genotox inactive, Rab9 prom act inactive, NPC1 promoter act inactive and FLuc counter inactive.
Screening COc1cccc(-c2nc(SCC(=O)NC3CCCC3)c(-c3ccc(F)cc3)[nH]2)c1 returned FLuc counter inactive and SMN2 splice enh inactive.
`COc1cc(/C=C2\CCC(C3CCCC3)C2=O)ccc1OC(C)C` (stereo unspecified) gave ELG1 genotox inactive, Rab9 prom act inactive[1.84 µM], NPC1 promoter act inactive and FLuc counter 15µM.
CCCCC(=O)Nc1cc(-c2nc3ccccc3o2)ccc1OC was read as FLuc counter inactive and SMN2 splice enh inactive.

Screening data: PubChem BioAssay, National Center for Advancing Translational Sciences (NCATS)
